Assay results reported in PubChem BioAssay (Tox21).
Results filed as inconclusive are left out. The source made the active and inactive calls. Unless noted, calls come from the whole dose curve; as a rule, active = well fitted curve in the direction sought with a large enough effect in the repeat runs; inconclusive = weak or mixed curves; inactive = no such curve, though single readings can be large; an effect the other way counts as inactive or inconclusive.

Key:
[1] = qHTS assay for small molecules that induce genotoxicity in human embryonic kidney cells expressing luciferase-tagged ATAD5 (AID 651632); note: nearly all actives have a fitted effect of over 15% in size
Method in brief: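 Increased luciferase signal from ATAD5-tagged reporter cells indicates DNA-damage-driven ATAD5 induction. HEK293T cells are treated for 16 hr at 37C before detection with Amplite.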

[2] = qHTS assay for small molecule agonists of the p53 signaling pathway - cell viability (AID 651633; calls by dose curve; note: nearly all actives have a fitted effect of over 30% in size; note: potency is the fitted concentration of half-maximal effect)
Method in brief: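 p53RE-bla cells, seeded at 4,000 per well and rested 5 h at 37 C/5% CO2, received compounds in DMSO for 16 h at 37 C. CellTiter-Glo was then added, and luminescence was read after 30 min at room temperature to gauge cytotoxicity.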

[3] = qHTS assay for small molecules that induce genotoxicity in human embryonic kidney cells expressing luciferase-tagged ATAD5 - cell viability (AID 651634; calls by dose curve; note: nearly all actives have a fitted effect of over 25% in size)
Method in brief: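 Cytotoxicity counterscreen in HEK293T cells bearing an ATAD5-luciferase reporter: live-cell protease activity measured by CellTiter-Fluor fluorescence after 15.5 hr compound exposure.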

[4] = qHTS assay for small molecule disruptors of the mitochondrial membrane potential - cell viability (AID 720634; calls by dose curve;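 note: human HepG2 liver cancer cells; nearly all actives have a fitted effect of over 20% in size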)
Method in brief: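 After overnight attachment at 37 C, HepG2 cells received compound or DMSO vehicle for 1 hr. Viability is then taken from ATP-driven luminescence following a 30 min room-temperature CellTiter-Glo step.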

[5] = qHTS assay for small molecule disruptors of the mitochondrial membrane potential (AID 720635)
Method in brief: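 HepG2 cells (2,000/well) attached overnight at 37C, then took compound for 1 hr at 37C, 5% CO2. Mito-MPS dye was added for 30 min; fluorescence was read at 490/535 nm (monomers) and 540/590 nm (aggregates).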

[6] = qHTS assay to test for compound auto fluorescence at 590 nm (red) in HepG2 cells (AID 720674)
Method in brief: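 Rose Bengal sodium served as the red fluorophore standard. HepG2 monolayers (overnight attachment, MEM with 10% FBS) were exposed to test compounds for 1 hr at 37 C and read at Ex 540/Em 590 nm.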

[7] = qHTS assay to test for compound auto fluorescence at 535 nm (green) in HepG2 cells (AID 720675)
[8] = qHTS assay to test for compound auto fluorescence at 590 nm (red) in HEK293 cells (AID 720679)
Method in brief: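 HEK293 cells (2,000/well, medium with 10% dialyzed FBS) attached for 4-5 hr at 37C, received 23 nL compound and were incubated overnight at 37C, 5% CO2. Red fluorescence was then read at 540/590nm Ex/Em, referenced to Rose Bengal sodium.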

[9] = qHTS assay to test for compound auto fluorescence at 460 nm (blue) in HEK293 cell free culture (AID 720681)
Method in brief: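 Test compounds were pinned into cell-free culture medium (DMEM with 10% FBS) and fluorescence was read directly at Ex/Em 405/460 nm. Signals were expressed as fluorescence equivalents of triamterene, with DMSO vehicle as control.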

[10] = qHTS assay to test for compound auto fluorescence at 535 nm (green) in HEK293 cell free culture (AID 720682)
Method in brief: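 Using fluorescein as calibrant, autofluorescence was quantified at 485/535 nm in cell-free DMEM containing 10% FBS after pintool addition of compound or vehicle.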

[11] = qHTS assay to test for compound auto fluorescence at 590 nm (red) in HEK293 cell free culture (AID 720683)
Method in brief: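 Tox21 10K library compounds were pinned into cell-free DMEM with 10% FBS and fluorescence was read at excitation 540 nm. Activity is expressed as Rose Bengal sodium equivalency.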

[12] = qHTS assay to test for compound auto fluorescence at 590 nm (red) in HepG2 cell free culture (AID 720684)
Method in brief: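 Measured in medium alone (MEM containing 10% FBS) following pintool addition of compound; emission at 590 nm with 540 nm excitation, referenced to Rose Bengal sodium.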

[13] = qHTS assay to test for compound auto fluorescence at 460 nm (blue) in HepG2 cell free culture (AID 720685)
Method in brief: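 Compound (23 nL) or DMSO pinned into cell-free MEM with 10% FBS; blue fluorescence read at 405/460 nm excitation/emission, expressed as auto-fluorescence equivalency to triamterene.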

[14] = qHTS assay to test for compound auto fluorescence at 535 nm (green) in HepG2 cell free culture (AID 720686)
[15] = qHTS assay to test for compound auto fluorescence at 460 nm (blue) in HepG2 cells (AID 720687)
Method in brief: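 Cells (2,000/well in MEM with 10% FBS) attached overnight at 37 C, then were exposed to compound or DMSO for 1 hr at 37 C, 5% CO2. Fluorescence read at Ex/Em 405/460 nm, expressed as triamterene-equivalent signal.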

[16] = molecular target: Glucocorticoid receptor (Homo sapiens) (UniProt P04150); assay: qHTS assay to identify small molecule agonists of the glucocorticoid receptor (GR) signaling pathway (AID 720691; active = well fitted activation curve with a large enough effect in the signal ratio in the repeat runs, not every such curve was filed as active; the % refers to the signal ratio); settings: GR-bla HeLa, beta-lactamase reporter ratio, 18 h; activation: at 62.4 µM (top of the series) unless noted
Method in brief: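 Agonist mode in a HeLa line carrying a GRE-controlled beta-lactamase reporter. Compounds act for 18 h at 37 C before a 2 h room-temperature FRET substrate step and fluorescence reading.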

[17] = qHTS assay for small molecule agonists of the p53 signaling pathway (AID 651631; calls by dose curve; note: nearly all actives have a fitted effect of over 15% in size; note: potency is the fitted concentration of half-maximal effect)
Method in brief: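 Stably transfected HCT-116 cells (beta-lactamase behind p53 response elements) get compounds after a 5 h settling period; 16 h later at 37 °C, FRET substrate is loaded and fluorescence read after 2 h.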

[18] = qHTS assay to test for compound auto fluorescence at 460 nm (blue) in HEK293 cells (AID 720678)
Method in brief: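 HEK293 cells (2,000 per well, medium with 10% dialyzed FBS) attached for 4-5 hr at 37C, then received compound and stood overnight at 37C, 5% CO2. Blue fluorescence was read at Ex/Em 405/460 nm and expressed relative to triamterene.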

[19] = qHTS assay to test for compound auto fluorescence at 535 nm (green) in HEK293 cells (AID 720680)
[20] = molecular target: Glucocorticoid receptor (Homo sapiens) (UniProt P04150); assay: qHTS assay to identify small molecule antagonists of the glucocorticoid receptor (GR) signaling pathway (AID 720692; active = well fitted inhibition curve with a large enough effect in the signal ratio in the repeat runs, not every such curve was filed as active; the % refers to the signal ratio; note: potency is the fitted concentration of half-maximal effect)
Method in brief: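 Cells plated, rested 4 h at 37 C/5% CO2; compounds in DMSO pin-transferred; dexamethasone added to 5 nM final; 18 h at 37 C; B/G FRET substrate added, 2 h room temperature; fluorescence measured.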
% is set by controls: 0 for no effect and ±100 for the full control effect.

Sequence of Glucocorticoid receptor (Homo sapiens) (P04150 whole entry, looked up): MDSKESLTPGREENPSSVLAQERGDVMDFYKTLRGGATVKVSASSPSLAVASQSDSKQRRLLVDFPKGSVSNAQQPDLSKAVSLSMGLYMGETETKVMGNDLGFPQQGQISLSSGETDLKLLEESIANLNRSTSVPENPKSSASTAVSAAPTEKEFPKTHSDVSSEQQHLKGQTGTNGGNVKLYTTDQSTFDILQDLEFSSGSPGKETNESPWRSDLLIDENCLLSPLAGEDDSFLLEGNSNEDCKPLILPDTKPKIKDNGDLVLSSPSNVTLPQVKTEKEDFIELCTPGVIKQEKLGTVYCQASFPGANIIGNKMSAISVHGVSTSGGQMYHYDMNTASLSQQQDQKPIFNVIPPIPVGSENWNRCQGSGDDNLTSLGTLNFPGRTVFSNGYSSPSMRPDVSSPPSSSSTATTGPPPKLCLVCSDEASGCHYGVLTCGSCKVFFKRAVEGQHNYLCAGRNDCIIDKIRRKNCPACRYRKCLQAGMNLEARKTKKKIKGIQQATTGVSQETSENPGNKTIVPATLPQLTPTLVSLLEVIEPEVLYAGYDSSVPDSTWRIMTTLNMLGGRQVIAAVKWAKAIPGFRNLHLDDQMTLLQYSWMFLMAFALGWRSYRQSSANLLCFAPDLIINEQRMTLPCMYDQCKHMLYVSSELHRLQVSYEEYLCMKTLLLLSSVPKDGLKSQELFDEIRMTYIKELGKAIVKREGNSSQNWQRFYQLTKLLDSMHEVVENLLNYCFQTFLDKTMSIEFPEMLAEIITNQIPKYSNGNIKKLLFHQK

C[N+]1(C)CCC(OC(=O)C(O)(c2ccccc2)C2CCCC2)C1 (centres undefined)
inactive: Potency [1] | Potency [2] | Potency [3] | Potency [4] | Potency [5] | Potency [6] | Potency [7] | Potency [8] | outcome [9] | outcome [10] | Potency [11] | Potency [12] | outcome [13] | Potency [14] | outcome [15] | Potency [16]

CC(=O)OC[C@H]1O[C@@H](n2ncc(=O)[nH]c2=O)[C@H](OC(C)=O)[C@@H]1OC(C)=O
active: Potency [17] 1.88 µM
inactive: Potency [3] | Potency [4] | Potency [5] | Potency [6] | Potency [7] | Potency [8] | outcome [9] | Potency [11] | Potency [12] | outcome [13] | Potency [14] | outcome [15]

Cc1oc2c(NC(=O)c3c(Cl)cccc3Cl)cccc2c1C(C)(C)O
inactive: Potency [17] | Potency [2] | Potency [6] | outcome [18] | Potency [8] | outcome [19] | outcome [9] | outcome [10] | Potency [11] | Potency [12] | outcome [13] | Potency [14] | outcome [15]

CCC(CC)Nc1ccc(C)c(C)c1
inactive: Potency [1] | Potency [2] | Potency [3] | Potency [4] | Potency [6] | Potency [7] | outcome [18] | Potency [8] | outcome [19] | outcome [9] | outcome [10] | Potency [11] | Potency [12] | outcome [13] | Potency [14] | outcome [15]

O=C(O)c1nc(Cl)c(Cl)c(Cl)c1Cl
inactive: Potency [1] | Potency [2] | Potency [3] | Potency [4] | Potency [5] | Potency [6] | Potency [7] | outcome [18] | Potency [8] | outcome [19] | outcome [9] | outcome [10] | Potency [11] | Potency [12] | outcome [13] | Potency [14] | outcome [15]

O=C(O)C(S)C(S)C(=O)O (centres undefined)
inactive: Potency [1] | Potency [2] | Potency [3] | Potency [4] | Potency [5] | Potency [6] | Potency [7] | outcome [18] | Potency [8] | outcome [19] | outcome [9] | outcome [10] | Potency [11] | Potency [12] | outcome [13] | Potency [14] | outcome [15]

C1CCCNCCC1
inactive: Potency [1] | Potency [2] | Potency [3] | Potency [4] | Potency [6] | Potency [7] | outcome [18] | Potency [8] | outcome [19] | outcome [9] | Potency [11] | Potency [12] | Potency [14] | outcome [15]

CCOC(=O)c1cccnc1
inactive: Potency [17] | Potency [2] | Potency [4] | Potency [5] | Potency [6] | Potency [7] | Potency [8] | outcome [19] | outcome [9] | outcome [10] | Potency [11] | Potency [12] | outcome [13] | Potency [14] | outcome [15] | Potency [16] | Potency [20]

CO[C@@H]1[C@H](OC(=O)/C=C/C=C/C=C/C=C/C(=O)O)CC[C@]2(CO2)[C@H]1[C@@]1(C)O[C@@H]1CC=C(C)C
inactive: Potency [1] | Potency [2] | Potency [3] | Potency [4] | Potency [6] | Potency [7] | outcome [18] | Potency [8] | outcome [19] | outcome [9] | outcome [10] | Potency [11] | Potency [12] | outcome [13] | Potency [14] | outcome [15] | Potency [16]

CCn1cc(C(=O)O)c(=O)c2cnc(N3CCNCC3)nc21
inactive: Potency [17] | Potency [2] | Potency [3] | fluorescence, % of fluorescein control [7] -0.0874% [at 18.6 µM] | fluorescence, % of fluorescent control [8] -0.324% [at 18.6 µM] | fluorescence, % of fluorescein [19] 0.0376% [at 18.6 µM] | fluorescence, % of fluorescent control [9] 6.27% [at 18.6 µM] | activity change [10] 0.0637% [at 18.6 µM] | fluorescence, % of fluorescent control [11] -0.371% [at 18.6 µM] | fluorescence, % of Rose Bengal [12] -0.185% [at 18.6 µM] | fluorescence, % of fluorescent control [13] 0.0041% [at 18.6 µM] | fluorescence, % of fluorescein control [14] 0.152% [at 18.6 µM] | fluorescence, % of fluorescent control [15] -0.128% [at 18.6 µM]

CC(C)(C)Cl
inactive: Potency [1] | Potency [2] | Potency [3] | Potency [4] | Potency [5] | Potency [6] | Potency [7] | outcome [18] | Potency [8] | outcome [19] | outcome [9] | outcome [10] | Potency [11] | Potency [12] | outcome [13] | Potency [14] | outcome [15]

CC(C)=CCC/C(C)=C/CC/C(C)=C/CO
inactive: Potency [1] | Potency [3] | Potency [4] | Potency [6] | Potency [7] | outcome [18] | Potency [8] | outcome [19] | outcome [9] | outcome [10] | Potency [11] | Potency [12] | Potency [14] | outcome [15]
active: Potency [2] 68.6 µM

CC(CSC(=O)c1ccccc1)C(=O)N1C[C@@H](Sc2ccccc2)C[C@H]1C(=O)O (some centres undefined)
inactive: Potency [1] | Potency [2] | Potency [3] | Potency [4] | Potency [5] | Potency [6] | Potency [7] | Potency [8] | outcome [19] | outcome [9] | Potency [11] | Potency [12] | outcome [13] | outcome [15] | Potency [20]

O=C(Nc1ccc(S(=O)(=O)N2CCOCC2)cc1)c1cc(Cl)ccc1NS(=O)(=O)c1ccc(Cl)s1
active: Potency [17] 26.6 µM | Potency [2] 9.44 µM | Potency [20] 26.8 µM
inactive: Potency [4] | Potency [6] | Potency [7] | outcome [18] | Potency [8] | outcome [19] | outcome [9] | Potency [11] | Potency [12] | outcome [13] | Potency [14] | outcome [15]

C=CC(=O)OCCOc1ccccc1
active: Potency [17] 68.5 µM | Potency [20] 21.9 µM
inactive: Potency [3] | Potency [4] | Potency [6] | outcome [18] | Potency [8] | outcome [19] | outcome [9] | outcome [10] | Potency [11] | Potency [12] | Potency [14] | outcome [15]
